Source: PubChem BioAssay (NCATS)
Inconclusive results are not listed. Activity calls are given as the source filed them. Calls come from the whole dose curve; as a rule, active = well fitted curve in the direction sought with a large enough effect; inconclusive = small, poorly fitted or top-dose-only effect, or another doubt; inactive = no such curve, though single readings can be large or run the other way. Starred links: 1 amine or outer side, 2 acyl side, 3 side chain; linkers in the order of their positions; H or OH if unused. Positions of bridges follow the written chain, without caps; N, C: chain ends. Non-standard residues stand in square brackets, D forms with d. Residues, ends and D or L forms follow the SMILES beside them. ξ: configuration not given here. *: point of attachment. X3 = C[C@@H](Oc1ccc([C@H](N[*:1])C(=O)[*:2])cc1)[C@]1(/C=C\C(=O)[*:3])CO1; d(aIle) = CC[C@H](C)[C@@H](N)C(=O)O; X2 = CC(C)[C@@H](O)C(C)C(=O)*; ξNMeF = CNC(Cc1ccccc1)C(=O)O; ξT = CC(O)C(N)C(=O)O; ξS = NC(CO)C(=O)O

Assay: HPAF-II 18hr Apoptosis Induction qHTS against the NCATS CANVASS Library (AID 1347360)
Conditions: HPAF-II caspase-3/7 luminescence; series mostly up to 46.1 µM
Source text: Natural products and their derivatives continue to be wellsprings of nascent therapeutic potential. However, many laboratories have limited resources for biological evaluation, leaving their previously isolated or synthesized compounds largely or completely untested. To address this issue, the Canvass library of natural products was assembled (https://tripod.nih.gov/canvass), in collaboration with academic and industry researchers, for quantitative high-throughput screening (qHTS) across a diverse set of cell-based and biochemical assays. The pure (>85% purity by liquid chromatography/mass spectrometry [LC/MS]) Canvass library of 346 natural products were submitted by 45 academic laboratories and companies around the world. We collected pure natural products to circumvent deconvolution and structure elucidation due to time and resource limitations. The library was formatted into 1536-well plates and evaluated in 50 qHTS (in an 11-pnt concentration series) bioassays with broad scope of disease-relevant mechanisms. The resulting data set from 50 different assays was then systematically analyzed to identify overall trends and specific natural products with interesting biological activities. Reported herein are the results of each individual qHTS and their corresponding assay protocol. The Caspase-Glo (R) (Promega) is a homogeneous, luminescent assay that measures caspase activity. The detection substrate contains tetrapeptide sequence DEVD in an "add-mix-measure" format. The reagent generates a luminescent signal produced by a thermostable luciferase. The luminescence is proportional to the amount of caspase activity in the assay reaction. National Center for Advancing Translational Sciences (NCATS), Rockville, MD National Institute of Health (NIH), Bethesda, Maryland
Cancer Cell Apoptosis Assay 1. In a 1536 well, white solid bottom tissue culture plates (Corning 7494), HPAF-II cancer cells in DMEM + 10% FBS + 1% P/S media were dispensed in each well at a final concentration of 500 cells / well (5uL volume) using the Multidrop Combi (Thermo Fisher Scientific) dispenser. 2. Compounds were pin transferred (~23nL volume) via Wako Pin-tool (Wako Automation, Richmond VA) equipped with a 1536 pin head. The assay plates were treated with compounds in a concentration series with a final concentration range of 0.17nM to 103uM. 3. Doxorubicin was used as a control in a 16pnt titration (1mM; 1:2 dilution; 16-points; n = 2; column 3, rows 1 - 32) and was pin transferred via Wako Pin-tool equipped with a 1536 pin head. The final concentration range of doxorubicin is 0.1nM - 4uM. 4. The assay plates were incubated for 18 hours at 37 degrees C/5% CO2/95% Rh. 5. 3uL Caspase-Glo 3/7 (R) (Promega) detection reagent was then added to the assay plates (columns 2 - 48, rows 1 - 32) and incubated at room temperature, covered from light, for 15 min. 6. Luminescence signal was acquired via the ViewLux plate reader (PerkinElmer) using a clear filter, 20 second exposure and 2x binning settings.

SMILES	outcome
CO[C@H]1C[C@H](O[C@H]2[C@@H](O)C[C@H](O[C@H]3CC[C@]4(C=O)[C@H]5CC[C@]6(C)C(C7=CC(=O)OC7)CC[C@]6(O)[C@@H]5CC[C@]4(O)C3)O[C@@H]2C)O[C@H](C)[C@H]1O[C@H]1C[C@@H](OC)[C@@H](O[C@@H]2O[C@H](CO)[C@@H](O)[C@H](O)[C@H]2O)[C@@H](C)O1 (some centres undefined)	inactive
C/C=C/[C@@H]1[C@H]2C[C@@H](C)CC[C@@H]2C(C)=C[C@H]1C(=O)c1c(O)c(-c2ccc(O)cc2)c[nH]c1=O	inactive
CCC(=O)N[C@@H](C[C@H](C)C(Cl)(Cl)Cl)C(=O)N1C(=O)C=C(OC)[C@@H]1C[C@H](C)C(Cl)Cl	inactive
C/C=C1/CN2CC[C@]34C(=C(C(=O)OC)[C@H]1C[C@H]23)Nc1ccccc14	inactive
C[C@]12CCC3[C@@H](CC[C@@H]4C[C@@H](O)CC[C@]34CO)[C@@]1(O)CC[C@@H]2C1=CC(=O)OC1 (some centres undefined)	inactive
O[C@H]1C=C[C@@]23CCN(Cc4cc5c(cc42)OCO5)[C@@H]3C1	inactive
CC[C@H](C)[C@H]1NC(=O)[C@@H](NC(=O)C(C)[C@H](O)C(C)C)[C@@H](C)OC(=O)C2COC(=O)CNC(=O)/C=C\[C@]3(CO3)[C@@H](C)Oc3ccc(cc3)[C@H](NC1=O)C(=O)N(C)C(Cc1ccccc1)C(=O)NC(C(C)O)C(=O)N2 (some centres undefined) (X2-T[d(aIle)][X3][ξNMeF][ξT][ξS]; ester 1-C; linker 3-6 via G)	inactive
CCCC[C@@H]1CC[C@H]2CCCC(CCCO)N12 (some centres undefined)	inactive
COC1=C(C2=C(OC)C(=O)c3cc4c(c(O)c3C2=O)C(=O)O[C@H](C)C4)C(=O)c2c(cc3c(c2O)C(=O)O[C@H](C)C3)C1=O	inactive
C[C@]12CC(O)C3[C@@H](CC[C@@H]4C[C@@H](O)CC[C@]34CO)[C@@]1(O)CC[C@@H]2C1=CC(=O)OC1 (some centres undefined)	inactive
CC(C)CC1C(=O)O[C@H](C(C)C)C(=O)N(C)C(CC(C)C)C(=O)O[C@@H](C(C)C)C(=O)N(C)C(CC(C)C)C(=O)O[C@H](C(C)C)C(=O)N(C)C(CC(C)C)C(=O)O[C@@H](C(C)C)C(=O)N1C (some centres undefined)	inactive
CCCC[C@@H](C)/C=C1/CN2CCC[C@H]2[C@@](C)(O)[C@@H]1O	inactive
C=C[C@H]1CN2CCc3c([nH]c4cccc(OC)c34)[C@@H]2C[C@@H]1/C(=C\OC)C(=O)OC	inactive
C/C=C1/CN2C3CC1C1=CCC(=O)N4c5ccccc5[C@@]3(C[C@@H]2C2=C[C@H]3C5CC6N(CC[C@@]67c6ccccc6N(C2=O)[C@@H]37)C/C5=C/C)[C@H]14 (some centres undefined)	inactive
C/C=C(\C)C(=O)O[C@@H]1[C@@H](O)[C@@H]2O[C@H]3[C@H](O[C@@H](CCCCC)CCCCCCC(=O)CCC(=O)OC[C@@H](O2)[C@H]1OC(=O)/C=C/c1ccccc1)O[C@H](C)[C@H](OC(C)=O)[C@@H]3O	inactive
CCCCC1CC[C@H]2CCCC(CCC)N12 (some centres undefined)	inactive
C[C@]12CC(O)C3[C@@H](CCC4C[C@@H](O)CC[C@@]43CO)[C@@]1(O)CC[C@@H]2C1=CC(=O)OC1 (some centres undefined)	inactive

SMILES	outcome
COC1C(O)C(C)OC(OC2C(Oc3cccc4c(O)c5c(=O)oc6ccc(C)c7c(=O)oc(c34)c5c67)OC(C)C(O)C2O)C1O (centres undefined)	inactive
CC[C@@H]1CN2CCc3c([nH]c4cccc(OC)c34)[C@@H]2C[C@@H]1/C(=C\OC)C(=O)OC	inactive
CC[C@@H]1CN2CCC3(Nc4cccc(OC)c4C3=O)[C@@H]2C[C@@H]1/C(=C\OC)C(=O)OC (some centres undefined)	inactive
CC[C@H]1CN2CCc3c([nH]c4cccc(OC)c34)[C@@H]2C[C@@H]1/C(=C\OC)C(=O)OC	inactive
C=CC(C)(C)[C@@]12C[C@H]3C(=O)N/C(=C/c4cnc[nH]4)C(=O)N3[C@@H]1Nc1ccccc12	inactive
CO[C@@]12c3c(C)cc(O)c4c(=O)occ(c34)C(=O)[C@@H]1[C@]13COC(=O)c4c(O)cc(C)c(c41)C(=O)[C@H]2[C@@H]3OC(C)=O	inactive
C1=C2CCCN[C@H]2C2CC1[C@H]1CCCCN1C2 (some centres undefined)	inactive
c1ccc2nc3c(cc2c1)[nH]c1ccccc13	inactive
C/C=C1/CN2CC[C@@]34c5ccccc5N(C)[C@@H]3[C@@H]2C[C@@H]1[C@H]4C(=O)OC	inactive
CO[C@H]1[C@H](O[C@H]2CC[C@]3(C=O)[C@H]4CC[C@]5(C)[C@@H](C6=CC(=O)OC6)CC[C@]5(O)[C@@H]4CC[C@]3(O)C2)O[C@H](C)[C@H](O)[C@@H]1OC	inactive
C=CC(C)(C)[C@@]12C[C@H]3C(=O)N/C(=C\c4cnc[nH]4)C(=O)N3[C@@H]1Nc1ccccc12	inactive
CO[C@H]([C@@H](C)[C@H]1O[C@]1(C)C[C@H](C)/C=C/C=C(\C)[C@H]1O[C@@H](CC(=O)O)CC[C@@H]1C)[C@@H](C)O	inactive
C=C[C@]12C=CCN3CC[C@@]4(c5ccccc5NC(=O)[C@@H]4C1)[C@@H]32	inactive
CO[C@@H](/C=C/CC/C=C/C(=O)O)[C@@H](O)[C@H](C)/C=C(\C)[C@H](O)[C@H](C)C(=O)CCCC1CC(=O)NC(=O)C1	inactive
C/C(=C\[C@H](C)C(=O)C[C@H](O)CC1CC(=O)NC(=O)C1)[C@@H]1OC(=O)/C=C/CC/C=C/C=C/[C@@H]1C	inactive
CC[C@]12C=CCN3CC[C@]4(C(=C(C(=O)OC)C1)Nc1ccccc14)[C@@H]32	inactive
C[N+](C)(C)CCc1c[nH]c2ccccc12	inactive
